{"source": "PubChem BioAssay AID1745848", "about": "(National Center for Advancing Translational Sciences (NCATS), 2022)", "note": "Among all 2,100 compounds or so, about 940 (45%) were called active. About 48% were inconclusive and are not listed. The set was probably picked from earlier hits. This is one part of the list. A number with no mark means an inactive call. The call rests on the fitted dose curve; in most records, active means well fitted inhibition curve with a large enough effect; inconclusive means small, poorly fitted or top-dose-only effect; inactive means no such curve, though single readings can be large or run the other way. Potency means the concentration at half of the fitted maximal effect."}
{"test": "Confirmatory qHTS for Inhibitors of ATXN expression; further: nearly all actives have a fitted effect of over 65% in size;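 on activity change, negative = inhibition: 0% = DMSO vehicle wells and -100% = medium-only wells without cells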", "details": "ATXN2-luciferase reporter cells, luminescence, 24 h; series mostly up to 11.5 µM; activity change, negative = inhibition: at the top concentration", "from_the_text": "PI: Daniel Scoles Ph.D. University of Utah School of Medicine, Salt Lake City, Utah MLPCN Grant: NS073009 Spinocerebellar ataxia type 2 (SCA2) is a multisystem neurodegenerative disease caused by a dominantly acting mutation leading to expansion of a polyQ domain in the ataxin-2 protein (ATXN2). SCA2 patients develop progressive ataxia and later lose function in other neuronal systems. Prominent parkinsonian signs develop in some patients. Like many neurodegenerative disorders, no symptomatic or disease-modifying treatments are known. The primary objective of the proposed research is to identify compounds inhibiting ATXN2 expression and to test them for efficacy in SCA2 mouse models. We have developed a cell-based assay paired with an in vivo mouse model using identical luciferase expression constructs. This approach takes advantage of an ATXN2-luciferase transgene, with the luciferase gene flanked by the upstream and downstream portions of the ATXN2 gene. Here we describe a 5-7 dose quantitative high thoroughput screen (qHTS) for compounds lowering ATXN2 expression. We screened the NIH Molecular Libraries Small Molecule Repository (MLSMR) and NCGC's mechanistically annotated (MIPE) and drug repurposing (NPC) collections of compounds for lowering expression of an ATXN2-luciferase reporter in HEK-293 cells. The assay is a multiplexed cell viability assay to ensure target reduction in the absence of cytotoxicity. Secondary qHTS assays included a CMV-luciferase reporter expressed in HEK-293 cells as well as a biochemical assay using recombinant luciferase to detect inhibitors of the reporter enzyme. Compounds that inhibit ATXN2 expression but is not cytotoxic were selected for confirmatory and secondary screens.\nPROTOCOL TABLE (as described by Inglese J, Shamu CE and Guy RK. 2007) SEQUENCE No. (e.g., 1, 2, 3, etc.); PARAMETER (e.g., Cells, Incubation, Reagent, etc.); VALUE; DESCRIPTION. 1; Cells; 4 uL; white, solid bottom, 1536-well Greiner assay plate. 2; Incubation; 2 hr; 37 degree C in 5% humidified CO2. 3; Compounds; 23 nL; Kalypsis pintool (Wako USA) equipped with a 1536-well pin head. 4; Incubation; 24 hr; 37 degree C in 5% humidified CO2. 5; Reagent; 1 uL; Gly-Phe-7-Amino-4-trifluoromethylcoumarin. 6; Incubation; 30 min; 37 degree C in 5% humidified CO2. 7; Detection; Fluorescence; ViewLux plate reader (PerkinElmer). 8; Reagent; 3 uL; SteadyGlo luciferase solution (Promega). 9; Incubation; 5 min; room temperature. 10; Detection; Luminescence; ViewLux plate reader (PerkinElmer). NOTES (numbers refer to Sequence numbers above) 1. […] expressing ATXN2-luciferase reporter were suspended in phenol-red free DMEM and dispensed in assay plates using a Multidrop Combi dispenser (Thermo Fisher Scientific). Wells containing medium only were plated on each plate, and values were used to normalize (100% inhibition) in the luciferase and CellTiter-Fluor assays. 2. Assay plates were incubated. Evaporation was prevented by covering assay plates with metal lids containing holes to allow gas diffusion. 3. Compounds were added in a dose response manner with the final concentrations of 57, 11.4, 2.28, 0.46, 0.091, 0.018, 0.0037 uM. Vehicle-only plates, with DMSO being pin-transferred to columns 5-48, were inserted uniformly at the beginning and the end of each library to monitor and record any shifts in assay performance. 5. 125 uM Gly-Phe-7-Amino-4-trifluoromethylcoumarin (MP Biomedicals) working concentration was used at a final concentration of 25 uM. 7. To assess cell viability; the assay plates were read using the ViewLux high-throughput CCD imager (PerkinElmer), wherein single end-point fluorescence measurement was acquired (excitation 405/10; emission 540/25 nm). 8. Detection reagent SteadyGlo Luciferase (Promega) was added to the assay plate. 10. Luminescence is then measured on the ViewLux imager equipped with a clear emission filter using a 2 sec exposure. […]"}
{"smiles": "COc1ccc(CNCC(O)(c2ccc(Cl)cc2)c2ccc(Cl)cc2)cc1OC", "Potency": "3.16 µM (active)"}
{"smiles": "C/C(=N\\NC(=O)c1cc(-c2cccnc2)nc2ccccc12)c1ccc(O)cc1O", "Potency": "2.51 µM (active)"}
{"smiles": "Nc1nc(N)c2cc(Sc3ccc4ccccc4c3)ccc2n1", "Potency": "28.2 µM (active)"}
{"smiles": "Cc1ccc(/C=C2\\SC(=S)N(CCCC(=O)Nc3cccnc3)C2=O)cc1", "Potency": "2.24 µM (active)"}
{"smiles": "O=C(NCC1CC1)c1ccc2c(c1)S(=O)(=O)c1cc(Cl)ccc1C2=O", "activity change, negative = inhibition": "-23.7%"}
{"smiles": "N#Cc1ccccc1NC(=O)C1SC(=Nc2ccccc2)C(C(=O)Nc2ccc(Cl)cc2)=C1N", "note": "(stereo not given)", "activity change, negative = inhibition": "-3.14%"}
{"smiles": "O=C(COc1nsnc1N1CCOCC1)N/N=C/c1ccccc1O", "Potency": "14.1 µM (active)"}
{"smiles": "COc1ccc(CNCCC(c2ccc(OC(C)C)cc2)c2ccccc2OC)cc1", "note": "(stereo not given)", "Potency": "3.16 µM (active)"}
{"smiles": "CC(=O)Nc1ccc(NC2=Nc3ccccc3N3C2=Nc2c(c(C)nn2-c2ccccc2)C3c2ccccc2)cc1", "note": "(stereo not given)", "Potency": "1.26 µM (active)"}
{"smiles": "CCCCCn1c(=N)n(CC(O)COc2ccccc2OC)c2ccccc21", "note": "(stereo not given)", "Potency": "2.51 µM (active)"}
{"smiles": "O=C(N/N=C/c1cc([N+](=O)[O-])ccc1O)c1cc(-c2ccccc2)nc2ccccc12", "Potency": "3.16 µM (active)"}
{"smiles": "COc1ccc(C(=O)Nc2nc(-c3ccc(S(=O)(=O)N4CCOCC4)cc3)cs2)cc1", "Potency": "1.78 µM (active)"}
{"smiles": "CC(=O)NC(c1cccc([N+](=O)[O-])c1)c1ccc2cccnc2c1O", "note": "(stereo not given)", "Potency": "0.562 µM (active)"}
{"smiles": "Cc1ccc(-c2nc3cc(Br)cnc3nc2-c2ccc(C)cc2)cc1", "activity change, negative = inhibition": "-7.66%"}
{"smiles": "COc1ccccc1NCC(=O)N/N=C/c1c(O)ccc2ccccc12", "Potency": "3.16 µM (active)"}
{"smiles": "Cc1ccn2c(Nc3ccccc3)c(-c3ccccn3)nc2c1", "Potency": "0.708 µM (active)"}
{"smiles": "O=C(N/N=C/c1ccccc1O)C1CC(=O)N(c2ccc(F)cc2)C1", "note": "(stereo not given)", "Potency": "3.55 µM (active)"}
{"smiles": "NS(=O)(=O)c1ccc(Nc2nc(-c3ccc(F)cc3)cs2)cc1", "activity change, negative = inhibition": "-25.8%"}
{"smiles": "O=[N+]([O-])c1cc(CN2CCN(c3ccccc3)CC2)c(O)c2ncccc12", "Potency": "3.16 µM (active)"}
{"smiles": "CCCC(=O)NC(c1ccc(Cl)cc1Cl)c1ccc2cccnc2c1O", "note": "(stereo not given)", "Potency": "2.82 µM (active)"}
{"smiles": "O=C(N/N=C/c1c(O)ccc2ccccc12)c1cccc(C(F)(F)F)c1", "Potency": "1 µM (active)"}
{"smiles": "CC(C)Nc1nc(-c2ccccn2)nc(-c2ccccc2)c1C#N", "activity change, negative = inhibition": "-21.5% [at 57.5 µM]"}
{"smiles": "COc1cc2c3nnc(-c4ccc(F)cc4)c-3cn(Cc3ccccc3F)c2cc1OC", "Potency": "2 µM (active)"}
{"smiles": "O=c1cc(-c2cccnc2)oc2c1ccc1ccccc12", "Potency": "3.55 µM (active)"}
{"smiles": "CCN(CC)S(=O)(=O)c1cccc(NC(=O)Nc2cccc(C(F)(F)F)c2)c1", "Potency": "1.78 µM (active)"}
{"smiles": "Oc1ccc(Cc2ccccc2)c2cccnc12", "Potency": "10 µM (active)"}
{"smiles": "COc1ccc(-c2csc(N(CCCN3CCOCC3)C(=O)c3ccco3)n2)cc1", "Potency": "3.16 µM (active)"}
{"smiles": "CCOc1ccc(/C=C/[N+](=O)[O-])c2ccccc12", "Potency": "15.8 µM (active)"}
{"smiles": "CCOc1ccc(Nc2c3ccccc3nc3ccccc23)cc1", "Potency": "12.6 µM (active)"}
{"smiles": "O=C(/C=C/NNC(=O)c1ccccc1)c1ccc([N+](=O)[O-])cc1", "Potency": "3.16 µM (active)"}
{"smiles": "O=C(CCCN1C(=O)/C(=C/c2ccccc2Cl)SC1=S)NNC(=O)c1ccc(Cl)cc1Cl", "Potency": "1.58 µM (active)"}
{"smiles": "Cc1ccccc1C(=O)N/N=C/c1ccc([N+](=O)[O-])s1", "Potency": "12.6 µM (active)"}
{"smiles": "Fc1ccc2[nH]c3c(N4CCc5ccccc5C4)ncnc3c2c1", "Potency": "3.98 µM (active)"}
{"smiles": "O=C(N/N=C/c1cc(Br)cc(Br)c1O)c1cccc(N2CCCC2=O)c1", "Potency": "2 µM (active)"}
{"smiles": "CCCc1nc2c(c(=O)c3ccccc3n2C)c(=O)n1C1CCCCCC1", "Potency": "14.1 µM (active)"}
{"smiles": "COC(=O)c1ccc(N2CCOCC2)c(NC(=O)Nc2cccc(OC)c2)c1", "activity change, negative = inhibition": "-5.44%"}
{"smiles": "C=CCNc1oc(-c2ccc(Cl)cc2)nc1C#N", "activity change, negative = inhibition": "-9.33% [at 57.5 µM]"}
{"smiles": "Cc1ccc(OCC(O)Cn2c(=N)n(CCN3CCCCC3)c3ccccc32)cc1", "note": "(stereo not given)", "Potency": "14.1 µM (active)"}
{"smiles": "COc1ccc(NS(=O)(=O)c2ccc(C(=O)Nc3c(C)n(C)n(-c4ccccc4)c3=O)cc2)cc1", "activity change, negative = inhibition": "-4.47%"}
{"smiles": "O=C(N/N=C/c1cc(Cl)ccc1O)c1ccccc1Br", "Potency": "3.98 µM (active)"}
{"smiles": "Cc1cc(N/N=C/c2ccc(O)cc2O)nc(-n2nc(C)cc2C)n1", "Potency": "5.01 µM (active)"}
{"smiles": "Cc1csc2ncnc(NC3CCN(Cc4ccccc4)CC3)c12", "Potency": "0.794 µM (active)"}
{"smiles": "COc1cccc(/C=N/NC(=O)c2ccc(-c3ccccc3)cc2)c1O", "Potency": "2 µM (active)"}
{"smiles": "COC(=O)C(Cc1ccc(O)cc1)NC(=O)C(C)Oc1ccccc1", "note": "(stereo not given)", "activity change, negative = inhibition": "-11.3% [at 57.5 µM]"}
{"smiles": "CCOC(=O)Nc1ccc(N2CCOCC2)c(S(=O)(=O)Nc2ccc(Cl)cc2)c1", "activity change, negative = inhibition": "-19.7%"}
